According to PubChem BioAssay (NCI):
About 83,000 compounds went through this panel and 20% of them were active in at least one assay; those are over-represented in the sample as a whole.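 48-hour exposure, single concentration, 96-well plates; percent growth endpoint where 0 means no net growth. Active: below 10.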 Values without a mark were called inactive. The source made the active and inactive calls.

Legend:
Assay in all cases: NCI-60 one-dose screen, 48 h (100 = growth as untreated, 0 = no growth, -100 = all killed)
Conditions in all cases: 10 µM
NCI-H23 lung = system: NCI-H23 lung
NCI-H226 lung = system: NCI-H226 lung
NCI-H322M lung = system: NCI-H322M lung
HOP-62 NSCLC = system: HOP-62 NSCLC
NCI-H460 lung = system: NCI-H460 lung
HOP-92 NSCLC = system: HOP-92 NSCLC
NCI-H522 lung = system: NCI-H522 lung
A549/ATCC NSCLC = system: A549/ATCC NSCLC
786-0 renal = system: 786-0 renal
COLO 205 colon = system: COLO 205 colon
DU-145 prostate = system: DU-145 prostate
K-562 leukemia = system: K-562 leukemia
MALME-3M melanoma = system: MALME-3M melanoma
RXF 393 renal = system: RXF 393 renal
SF-268 CNS = system: SF-268 CNS
SF-295 CNS = system: SF-295 CNS
SF-539 CNS = system: SF-539 CNS
UACC-257 melanoma = system: UACC-257 melanoma
M14 melanoma = system: M14 melanoma
MDA-MB-231 breast = system: MDA-MB-231 breast

Row | Compound | growth (NCI-H23 lung) | growth (NCI-H226 lung) | growth (NCI-H322M lung) | growth (HOP-62 NSCLC) | growth (NCI-H460 lung) | growth (HOP-92 NSCLC) | growth (NCI-H522 lung) | growth (A549/ATCC NSCLC) | growth (786-0 renal) | growth (COLO 205 colon) | growth (DU-145 prostate) | growth (K-562 leukemia) | growth (MALME-3M melanoma) | growth (RXF 393 renal) | growth (SF-268 CNS) | growth (SF-295 CNS) | growth (SF-539 CNS) | growth (UACC-257 melanoma) | growth (M14 melanoma) | growth (MDA-MB-231 breast)
1 | Cc1cccc2cc(-c3cc(-c4ccccc4)nc(=S)[nH]3)c(Cl)nc12 | 82.2% | 90.5% | 90.2% | 97.4% | 101% | 73.2% | 64.2% | 95.9% | 97.7% | 123% | 104% | 38% | 61% | 78.9% | 112% | 64.7% | 82.1% | 77.8% | 33.3% | 
2 | Cc1noc2c(Cc3ccccc3)nn(CC(=O)N/N=C/c3ccc(Cl)cc3)c(=O)c12 | 79.1% | 14.5% | 96.3% | 34.9% | 10.4% | 9.05% (active) | 83.9% | 20.4% | -23.9% (active) | 51.8% | 68.9% | 93.7% | 34.4% |  | 59.8% | 38.8% | 67.7% | 96% | 94.4% | 5.74% (active)
3 | CC(C)c1ccc(C(=O)Nc2sc3c(c2C(N)=O)CCC(=O)C3=O)cc1 | 81.3% | 86.6% | 104% | 102% | 97.5% | 127% | 84% | 99.4% | 113% | 104% | 103% | 77.4% | 103% |  | 103% | 104% | 93.9% | 93.8% | 96.3% | 93.3%
4 | N#Cc1ccc(-c2nn(-c3ccc(C(=O)O)cc3)cc2CNc2cc(Cl)cc(C(F)(F)F)c2)cc1 | -12.8% (active) | 4.02% (active) | 36.4% | 6.03% (active) | 6.19% (active) | -26.6% (active) | 19.5% | 29.7% | 11.5% | 55.7% | 26.7% | 19.4% | 14.7% |  | 31.9% | 9.39% (active) | -26.4% (active) | 14.9% | 11.3% | 27.7%
5 | O=C(NO)c1ccc(Cn2ccc3c(Nc4ccccc4)ncnc32)cc1 | -87.2% (active) | 32% | 42.7% | 14.4% | 13.1% | -16.3% (active) | -40.4% (active) | 25.3% | 31% | -84.9% (active) | 20% | 12.1% | -4.38% (active) |  | 30.8% | -67.5% (active) | -80% (active) | 26.5% | 10.5% | -30.6% (active)
6 | Cc1cccc(-c2nc(Nc3ccccc3C(=O)O)c3ccccc3n2)c1 | 20.8% | 36.1% | 48.7% | 46.2% | 19.1% | -5.02% (active) | 59.9% | 43.6% | 25% | 121% | 50.5% | 28.7% | 37.2% |  | 37.5% | 27.1% | 47.7% | 49.2% | 25.2% | 66.1%
7 | Cn1c(O)c(N=Nc2nc(-c3cc4ccccc4oc3=O)cs2)c2cc(Br)ccc21 | 51.2% | 52% | 84.4% | 12.1% | 92% | -14.7% (active) | 57.9% | 97.8% | -12% (active) | 136% | 101% | 100% | 49.8% |  | 47.2% | 14.3% | -6.85% (active) | 100% | 88.7% | 41.4%
8 | CN1CCc2c(sc3ncnc(N/N=C/c4cn(-c5ccccc5)nc4-c4ccc(Br)cc4)c23)C1 | 8.68% (active) | 81.2% | 33.5% | 54.6% | 18.7% | 71.8% | 54.7% | 25.3% | 65.7% | 5.81% (active) | 56.2% | 18.5% | 29.5% | 83.6% | 67.2% | 72.9% | 15.7% | 29.9% | 19.4% | 
9 | COc1ccc(/C(CSc2nnc(-c3c[nH]c4ccccc34)n2-c2ccccc2)=N/O)cc1 | 41.6% | 18.2% | 36.4% | 45% | 17.3% | 28.2% | 36.5% | 34.2% | 59.7% | 36.3% | 43% | 18.7% | 73.1% |  | 48.5% | 21% | 57.3% | 50.1% | 28.9% | 60.7%
10 | CC(=O)c1ccc(Nc2nc(SCCC(C)C)nc(-c3ccc(F)cc3)c2C#N)cc1 | 53.2% | 5.36% (active) | 41.4% | 41.1% | 11.4% | 3.49% (active) | 72.8% | 18.8% | 2.71% (active) | 77.2% | 61.1% | 63.9% | 72.7% |  | 52.9% | 11.5% | 16.3% | 106% | 84.7% | 24.8%
11 | Cc1ccc(-c2ccc(SCC(=O)Nc3ccc(Cl)c(C(F)(F)F)c3)nn2)cc1 | 30% | 65.6% | 90.1% | 30% | 13.8% | 72.7% | -1.27% (active) | 40.4% | 35.1% | -11% (active) | 23.9% | 4.76% (active) | 38.7% | -32.5% (active) | 38.6% | 13.2% | -35.1% (active) | 57.6% | 2.2% (active) | 
12 | OCc1[nH]nc2cc(Nc3ncc4ccc(Br)c(OC5CCC(O)CC5)c4n3)ccc12 (centres undefined) | -88.8% (active) | -2.72% (active) | -17.9% (active) | 0.469% (active) | 2.31% (active) | 20.9% | -31.2% (active) | 4.04% (active) | -26% (active) | -76.9% (active) | 11.6% | 11.4% | -63.4% (active) |  | 7.67% (active) | -49.8% (active) | -83.3% (active) | -18.2% (active) | -58.9% (active) | -10.2% (active)
13 | COc1ccc2nc(Cl)c(-c3cc(-c4ccccc4)nc(N)n3)cc2c1 | 37.7% | 27.1% | 60.7% | 40.8% | 3.53% (active) | 48.5% | 46.8% | 72.7% | 4.34% (active) | 53.7% | 33.3% | 0.267% (active) | 61% | -19.8% (active) | 58.8% | 30.4% | -45.6% (active) | 71.6% | 44.1% | 
14 | COc1cccc2nc(Nc3cccc(NC(=O)c4ccc(CN5CCCN(C)CC5)c(C(F)(F)F)c4)c3)ccc12 | -97.9% (active) | -70.5% (active) | -100% (active) | -74.7% (active) | -83.6% (active) | -83.5% (active) | -67.5% (active) | -75.6% (active) | -84.9% (active) | -56.9% (active) | -83.4% (active) | 5.93% (active) | -96.3% (active) |  | -50.3% (active) | -97.7% (active) | -100% (active) | -86% (active) | -90.5% (active) | -99.1% (active)
15 | Cc1cc(C)nc(NS(=O)(=O)c2ccc(N/C(N)=N/c3nccc(-c4cccs4)n3)cc2)n1 | 90% | 77.8% | 95.6% | 83% | 99.2% | 107% | 90.5% | 99.7% | 111% | 105% | 109% | 89.3% | 94.2% |  | 99.4% | 92.6% | 80.4% | 111% | 106% | 87%
16 | Cc1ccc(-c2cc(-c3cc4ccccc4nc3Cl)[nH]c(=O)n2)cc1 | 10.1% | -8.6% (active) | 32.1% | -9.15% (active) | 0.523% (active) | 5.62% (active) | -11.7% (active) | 35.5% | -22.6% (active) | 24.7% | 14.2% | 1.33% (active) | 38.5% | -33.9% (active) | 6.42% (active) | 16.2% | -42.6% (active) | 47% | 10.2% | 
